In the library only some 9.9% were active in any assay of this set; here they are far more common.
SW480 rerep = DNA re-replication induction in SW480 cells | SW480 DNA re-replication, Hoechst DNA content imaging, 48 h | Potency, µM (titrated, usually from 46.1 µM), without a hit: top-dose re-replication activation, usual class: activators | hit rate 1.8% among 340,000 | AID 624297; also: potency is read from the fitted curve at half-maximal effect; % of control where 0% means no effect; nearly all actives have a fitted effect of over 55% in size
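DNA re-replication was detected as more nuclei of elevated Hoechst intensity after 48 hr exposure to compound (23 nL pinned per well of 250 cells).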
IL-1B inflam inh = blocks inflammasome-driven IL-1 beta release; THP-1 LPS/ATP IL-1B secretion, AlphaLISA, 16 h; stronger effect = lower value; activity change, % at 57.5 µM; hit rate 4.7% among 360,000; AID 743279; in the data active = activity change below about -50%; inconclusive = mostly about -30% to -49%; also: % is scaled to controls: 0 for no effect and ±100 for the full control effect
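Secreted IL-1B measured by AlphaLISA bead assay after 16 h compound exposure of THP-1 cells; compounds (final up to 57.5 uM) added 1 h before LPS (250 ng/mL) and ATP (1.25 mM) stimulation; lower signal means less secretion.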
MCF10A rerep = induces DNA re-replication in MCF 10a normal breast cells; MCF 10A DNA re-replication, Hoechst nuclear intensity, 48 h; Potency, µM (titrated, usually from 46.1 µM), for the others: at the highest dose activity, positive = re-replication, hits mostly activators; hit rate 2.9% among 350,000; AID 624296; also: potency is read from the fitted curve at half-maximal effect; % of control where 0% means no effect; nearly all actives have a fitted effect of over 50% in size
KB-3-1 tox = KB-3-1 parental cell cytotoxicity. KB-3-1 viability, CellTiter-Glo ATP luminescence, 72 h. AID 1347075. hit rate 1.4% among 400,000. Potency, µM (highest dose often 46.1 µM), most hits filed as cytotoxic; also: potency is read from the fitted curve at half-maximal effect; % is scaled to controls: 0 for no effect and ±100 for the full control effect; nearly all actives have a fitted effect of over 60% in size
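Multi-concentration cytotoxicity screen in KB-3-1 cells grown in DMEM lacking phenol red with 10% FBS. After 72 h at 37 °C with compound, ATP-dependent luminescence was recorded.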
KB-V1 cytotox = kills drug-selected multidrug resistant KB-V1 cells. KB-V1 MDR cells viability, CellTiter-Glo, 72 h. Potency, µM (series often up to 46.1 µM), actives largely listed as cytotoxic. hit rate 3.4% among 400,000; also: potency is read from the fitted curve at half-maximal effect; % is scaled to controls: 0 for no effect and ±100 for the full control effect; nearly all actives have a fitted effect of over 60% in size
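Compound-treated KB-V1 multidrug-resistant cells, 72 h, 37 degrees C; viability by CellTiter-Glo. Fitted qHTS curves give the values.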
The depositor's hits bear a star; i = inactive; u = inconclusive; x = no result given; ! = repeats disagree; [ ] = remark or other dose. Unless noted, calls follow the shape of the dose curve; as a rule, active = well fitted curve in the direction sought with a large enough effect; inconclusive = small, poorly fitted or top-dose-only effect, or another doubt; inactive = no such curve, though single readings can be large; an effect the other way counts as inactive or inconclusive.

SMILES	SW480 rerep	IL-1B inflam inh	MCF10A rerep	KB-3-1 tox	KB-V1 cytotox
COc1ccc(/C=N/Nc2cc(C)nc3ccc(Br)cc23)cc1	16.4µM*	-100.7*	11.6µM*	u	16.4µM*
COc1ccc(C(=O)NC(C(=O)N2CCc3ccccc32)C(C)C)cc1 (stereo unspecified)	23.5%	5.1	2.9%	i	8.2µM*
CCOc1ccc(C(=O)Nc2cc(-c3nc4ccccc4s3)ccc2OC)cc1	x	x	x	u	7.31µM*
CCOC(=O)c1c(NC(=O)c2ccc(Cl)cc2)csc1C	-65.9%	-1.8	-57.7%	i	9.2µM*
CN(Cc1ccccc1)CC(O)COc1ccc(CNCCc2ccncc2)cc1 (stereo unspecified)	18.4µM*	-58.5*	u	i	u
CN(Cc1ccccc1)C(=O)CSc1cc(=O)n(C)c2ccccc12	-1.5%	-17.6	2.6%	i	u
CCc1nn2c(=O)c(S(=O)(=O)Nc3ccc(C)c(C)c3)c(C)nc2s1	x	x	x	i	i
O=C1c2ccccc2C(=O)c2c(Nc3ccc(CCO)cc3)ccc(O)c21	0.0%	u	-12.3%	i	i
c1ccc(-c2cccc(-c3ccccn3)n2)nc1	u	47.1	u	u	1.84µM*
COc1ccc(NC(=O)Cn2ncc(Cl)c(Cl)c2=O)cc1S(=O)(=O)N1CCOCC1	4.61µM*	-53.6*	4.11µM*	i	i
CCC(Cn1nnc2ccccc2c1=O)NC(=O)Nc1ccccc1Cl (stereo unspecified)	x	x	x	i	i
CCN(CC)C(=O)[C@H]1CC(CC(=O)NCCN2CCOCC2)C(=O)N2CCc3c([nH]c4ccc(OC)cc34)[C@]12C (stereo partly specified)	0.8%	-8.7	1.8%	i	i
COC(=O)CSc1ccc(-c2nc3ccc(C)cc3[nH]2)cn1	-2.5%	-89.6*	u	i	i
COc1ccc(C2NCCc3c2[nH]c2ccccc32)cc1CN1CCc2cc(OC)c(OC)cc2C1C (stereo unspecified)	u	0.0	u	i	i
Cc1cc(C)cc(OCc2cc(=O)n3c4c(sc3n2)CCCC4)c1	x	x	x	i	u
CN(C)CCC=C1c2ccccc2C=Cc2ccccc21	u	u	0.6%	i	u
Cc1cnc(CNC(=O)c2ccc3oc(C(C)C)nc3c2)[nH]1	-26.1%	-10.0	-12.0%	i	u
COc1ccc(-c2cnc(N3CCC(C(N)=O)CC3)s2)cc1OC	x	x	x	i	i
c1ccc(Cn2sc(=Nc3ccccc3)nc2-c2ccccc2)cc1	x	x	x	u	i
CCCn1c2ccc(C)cc2c2nnc(SCCN3CCOCC3)nc21	-2.4%	-61.3*	12.1%	i	u
COC(=O)c1ccc(C(C(=O)NCc2ccccc2)N(Cc2ccco2)C(=O)c2cnccn2)cc1 (stereo unspecified)	-8.5%	-59.2*	u	i	i
COc1ccc(-c2cc(C(=O)NCC(c3ccccc3)N(C)C)c3ccccc3n2)cc1OC (stereo unspecified)	18.4µM*	u	18.4µM*	i	i
COc1cc(CNCc2cccs2)ccc1OCc1cccs1	-2.8%	-83.9*	4.7%	i	u
COc1ccccc1C1c2c(-c3ccc(Cl)cc3)n[nH]c2C(=O)N1c1ccc(C)cc1 (stereo unspecified)	x	x	x	i	25.9µM*
Cc1[nH]c2ccccc2c1C(=O)CN1CCN(C/C=C/c2ccccc2)CC1	4.3%	u	u	u	u
SMILES	SW480 rerep	IL-1B inflam inh	MCF10A rerep	KB-3-1 tox	KB-V1 cytotox
O=C(COc1ccccc1C(=O)O)Nc1ccc(SC(F)F)cc1	-8.6%	-1.6	0.2%	i	i
CCc1nnc(NC(=O)c2sc3nc4c(cc3c2N)CCCCC4)s1	8.2µM*	-8.2	16.4µM*	u	i
O=C(NCCC1CC1(Cl)Cl)Nc1ccccc1 (stereo unspecified)	11.6%	-18.5	-0.7%	i	i
CN(CCC#N)C(=O)COC(=O)c1ccc(Cl)c(S(N)(=O)=O)c1	-1.5%	-6.3	8.5%	i	i
CCC(C)NC(=O)c1c(-c2cc(Cl)c(OC)c(Cl)c2)noc1C (stereo unspecified)	-11.1%	-7.9	19.7%	i	u
O=C(CCCSc1ccccc1)Nc1nc(-c2ccco2)c(-c2ccco2)s1	0.5%	u	14.6µM*	i	u
COc1ccc(CCNCC(O)Cn2c3ccccc3c3ccccc32)cc1OC (stereo unspecified)	-2.0%	-54.9*	9.2µM*	u	u
CNc1oc(-c2ccc(Cl)cc2)nc1C#N	10.2%	12.5	14.4%	i	i
O=C(COC(=O)C1CC2CCCC(C1)C2=O)NNC(=O)c1ccccc1F (stereo unspecified)	-2.8%	1.0	0.3%	i	i
CC(O/N=C/c1ccccc1OC(F)F)C(=O)Nc1cccc(S(=O)(=O)N2CCOCC2)c1 (stereo unspecified)	-54.3%	-23.8	-27.7%	i	13µM*
CCOC(=O)c1c(C)[nH]c(/C(C)=N/O)c1C	9.2%	-4.7	u	i	u
CCN(C(=O)COC(=O)/C=C/c1nc2ccccc2s1)c1c(N)n(Cc2ccccc2)c(=O)[nH]c1=O	-7.8%	-59.7*	28.6%	i	i
O=C(Nc1ccc2c(c1)OCCO2)C(=O)NC1CC1	-15.6%	-6.2	-6.3%	i	i
Cc1ccc(C(=O)NC(=O)CSc2ncccc2C(=O)O)cc1	-4.2%	3.2	-1.3%	i	i
COc1ccc(N2CCN(C(=O)c3ccc4c(c3)OCO4)CC2)cc1	-3.6%	-13.1	u	i	20.6µM*
CNC(=O)Nc1cccc(-c2cc(-c3c(Cl)cccc3Cl)no2)c1	3.7%	-79.1*	u	i	i
O=C(COc1ccc2ccc(=O)oc2c1)N1CCc2ccccc21	-7.2%	5.7	0.2%	i	i
CCC(=O)N1CCN(c2ccc(NC(=S)NC(=O)c3ccc(OC)c([N+](=O)[O-])c3)cc2)CC1	6.3%	-9.6	-0.8%[9.22 µM]	i	i
O=c1[nH]cnc2c1ncn2[C@@H]1O[C@H](COS(=O)(=O)O)[C@@H](O)[C@H]1O	9.6%	-3.5	3.0%	u	i
COc1ccc(OC)c2c1C(=O)c1ccccc1C2=O	1.5%	-16.1	10.8%	i	i
COC(=O)c1ccc(OCC(=O)c2ccc(O)cc2O)cc1	-5.3%	16.6	0.7%	u	23.1µM*
O=C(NC1CCCCC1)C(CCc1ccccc1)N1CCc2ccccc2C1 (stereo unspecified)	x	9.1	x	u	u
O=C(Nc1sc2c(c1C(=O)O)CCCC2)c1ccc(F)cc1	7.4%	11.1	-12.3%	u	i
